Drawing on PubChem BioAssay (EPA / NIEHS), this text covers outcome and AC50 for 36 molecules.

Where “and” joins values, the source holds several entries; their conditions need not be identical. Identical values can stand only once. Results filed as inconclusive are left out. Where a structure was tested more than once in an assay, its records may differ in their call. Calls of active or inactive are those of the source. How the source made its calls, unless noted: active means hit-call score of the fitted dose curve at least 0.9, where 1 is the maximum; inconclusive means response in the unintended direction; inactive means score below 0.9.

The target of experiment [1] is human Norepinephrine Transporter (NET), SLC6A2 (gene 6530) (UniProt P23975). As to the kind of experiment: NVS_TR_hNET: NovaScreen (NVS) Transporter Assay for human Norepinephrine Transporter (NET) (AID 2283377).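 Further: cell-free membrane protein extracted from CHO cells expressing human NET.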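 On AC50: displacement of radioligand from human NET seen as loss of scintillation signal.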 Put shortly: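 CHO cell extracts expressing the transporter; tritiated or iodinated tracer displaced competitively; filtration plus scintillation readout at 1 h. Single-point duplicates at 25 uM, concentration series for follow-up; activity = signal drop relative to DMSO.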
Sequence of human Norepinephrine Transporter (NET), SLC6A2 (gene 6530) (P23975 whole entry, looked up): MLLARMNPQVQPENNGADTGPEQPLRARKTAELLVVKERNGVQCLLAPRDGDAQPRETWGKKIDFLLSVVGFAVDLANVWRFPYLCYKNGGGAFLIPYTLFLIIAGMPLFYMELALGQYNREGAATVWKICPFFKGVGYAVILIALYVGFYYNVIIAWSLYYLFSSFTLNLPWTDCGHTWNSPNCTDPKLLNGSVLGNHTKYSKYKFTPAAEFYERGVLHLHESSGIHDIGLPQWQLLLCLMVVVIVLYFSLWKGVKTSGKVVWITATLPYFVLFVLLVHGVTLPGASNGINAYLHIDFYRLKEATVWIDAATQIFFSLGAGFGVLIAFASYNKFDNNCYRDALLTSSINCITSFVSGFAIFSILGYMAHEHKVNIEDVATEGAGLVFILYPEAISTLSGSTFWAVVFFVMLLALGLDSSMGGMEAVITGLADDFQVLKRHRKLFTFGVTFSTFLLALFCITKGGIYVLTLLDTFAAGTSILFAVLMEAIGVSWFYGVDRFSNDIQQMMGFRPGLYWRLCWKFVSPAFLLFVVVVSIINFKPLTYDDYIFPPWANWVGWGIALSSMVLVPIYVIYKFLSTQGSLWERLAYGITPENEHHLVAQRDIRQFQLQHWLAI

Experiment [2] addresses Estrogen receptor beta (Homo sapiens) (UniProt Q92731). As to the kind of experiment: OT_ER_ERbERb_1440: Odyssey Thera (OT) 24-hour HEK293T Protein-Complementation Assay for Estrogen Receptor-beta/-beta Homodimer (AID 2283380).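 Further: scored as signal increase over DMSO baseline for both agonists and antagonists.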 The essentials: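 HEK293T cells stably expressing ER beta LBD (aa 310-547) homodimer fragment-complementation reporter, dosed 24 h. Cells formaldehyde-fixed, Draq5-stained; gain in nuclear (agonist) or nuclear plus cytoplasmic (antagonist) fluorescence versus DMSO read by laser scanning cytometry.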

Experiment [3] deals with mouse Estrogen Receptor alpha (Era), Esr1 (gene 13982) (UniProt P19785). The experiment can be described thus: NVS_NR_mERa: NovaScreen (NVS) Nuclear Receptor Binding Assay for mouse Estrogen Receptor alpha (Era) (AID 2283378).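 Further: hit means loss of bound radioligand signal relative to DMSO.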 The essentials: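 Extracted mouse Era incubated with tritiated or iodinated radioligand plus test chemical, 18 h. Bound fraction separated on filters, counted by scintillation. DMSO = negative control/baseline; duplicate single-point at 25 uM, then concentration-response follow-up.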
Sequence of mouse Estrogen Receptor alpha (Era), Esr1 (gene 13982) (P19785 whole entry, looked up): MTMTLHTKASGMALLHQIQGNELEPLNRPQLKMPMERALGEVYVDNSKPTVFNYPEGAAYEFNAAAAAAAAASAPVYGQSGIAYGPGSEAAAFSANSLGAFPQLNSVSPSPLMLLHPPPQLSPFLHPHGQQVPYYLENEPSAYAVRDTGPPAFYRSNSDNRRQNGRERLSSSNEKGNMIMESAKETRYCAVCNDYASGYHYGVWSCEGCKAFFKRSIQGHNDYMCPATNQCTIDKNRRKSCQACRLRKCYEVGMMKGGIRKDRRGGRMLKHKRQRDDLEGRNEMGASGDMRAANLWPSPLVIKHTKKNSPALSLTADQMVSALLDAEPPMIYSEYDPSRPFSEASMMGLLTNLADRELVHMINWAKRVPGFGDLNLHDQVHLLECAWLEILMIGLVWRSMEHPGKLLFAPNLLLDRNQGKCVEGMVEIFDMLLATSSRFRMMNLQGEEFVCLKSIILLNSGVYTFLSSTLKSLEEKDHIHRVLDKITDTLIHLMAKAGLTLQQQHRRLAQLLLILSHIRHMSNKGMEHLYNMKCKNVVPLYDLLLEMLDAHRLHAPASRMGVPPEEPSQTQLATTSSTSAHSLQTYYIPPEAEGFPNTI

Experiment [4] addresses Estrogen receptor (Homo sapiens) (UniProt P03372). The experiment can be described thus: OT_ERa_GFPERaERE_0480: Odyssey Thera (OT) 8-hour HeLa Transcription Induction Assay for Estrogen Receptor (AID 2283381; active means hit-call score of the fitted dose curve at least 0.9, where 1 is the maximum; inactive means score below 0.9). Put shortly: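 Human cervical HeLa cells were treated for 8 hours, after which ERE-driven GFP induction was measured by fluorescence microscopy; increases over DMSO baseline defined activity.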

The target is the same in experiment [5]. As to the kind of experiment: OT_ERa_GFPERaERE_0120: Odyssey Thera (OT) 2-hour HeLa Transcription Induction Assay for Estrogen Receptor (AID 2283382). The essentials:
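Cells (human cervical HeLa) receive compound, incubate 2 hours, then are imaged for fluorescent reporter induction. Images are quantified by high content analysis, and activity is fitted as gain of signal against DMSO.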

The target in experiment [6] is Norway rat Vesicular Monoamine Transporter (VMAT2), neurotransmitter transporter, Slc18a2 (gene 25549) (UniProt Q01827). As to the kind of experiment: NVS_TR_rVMAT2: NovaScreen (NVS) Transporter Assay for Norway rat Vesicular Monoamine Transporter (VMAT2), neurotransmitter transporter (AID 2283376).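 Further: actives lower the bound radioligand signal below the DMSO level.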 The essentials:
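Filter-based scintillation counting of radioligand bound to rat forebrain-derived VMAT2 protein, cell-free, 1 h post-dose. Signal loss relative to DMSO control scored; single-concentration duplicate screen (25 uM) followed by concentration-response testing of actives.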

In experiment [7] the target is Bile acid receptor (Homo sapiens) (UniProt Q96RI1). The experiment can be described thus: OT_FXR_FXRSRC1_0480: Odyssey Thera (OT) 8-hour HEK293T Protein-Complementation Assay for Farnesoid X receptor/SRC-1 Co-activator (AID 2283383). The essentials: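 PCA, HEK293T, 8 h compound exposure; FXR–SRC-1 binding reconstitutes split reporter; fluorescence intensity; positive-direction fit vs DMSO.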
Sequence of Bile acid receptor (Homo sapiens) (Q96RI1 whole entry, looked up): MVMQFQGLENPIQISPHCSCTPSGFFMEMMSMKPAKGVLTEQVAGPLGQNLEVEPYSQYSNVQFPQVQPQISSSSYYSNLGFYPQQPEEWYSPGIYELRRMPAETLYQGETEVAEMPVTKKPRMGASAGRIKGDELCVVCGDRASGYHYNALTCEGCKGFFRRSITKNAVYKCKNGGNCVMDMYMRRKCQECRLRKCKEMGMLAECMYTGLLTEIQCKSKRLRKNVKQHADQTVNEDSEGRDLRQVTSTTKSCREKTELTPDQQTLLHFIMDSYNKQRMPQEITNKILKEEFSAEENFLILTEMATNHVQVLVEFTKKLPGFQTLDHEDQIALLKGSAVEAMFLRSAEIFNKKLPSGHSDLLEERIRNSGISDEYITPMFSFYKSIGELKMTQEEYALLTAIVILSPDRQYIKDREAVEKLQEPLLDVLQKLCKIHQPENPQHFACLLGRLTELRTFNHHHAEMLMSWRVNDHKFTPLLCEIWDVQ

For experiment [8] the target is unchanged. The experiment can be described thus: OT_FXR_FXRSRC1_1440: Odyssey Thera (OT) 24-hour HEK293T Protein-Complementation Assay for Farnesoid X receptor/SRC-1 Co-activator (AID 2283384). The essentials:
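Measures ligand-driven FXR–SRC-1 co-activator recruitment in HEK293T via fragment complementation, fluorescence intensity at 24 h. DMSO served as negative control and baseline for gain-of-signal fitting.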

Experiment [9] concerns the target Agonist Androgen Response Element (ARE), AR (gene 367) (UniProt P10275). The experiment can be described thus: OT_AR_ARELUC_AG_1440: Odyssey Thera (OT) 24-hour CHO-K1 Luciferase Assay for Agonist Androgen Response Element (ARE) (AID 2283379). The essentials: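 Gain-of-signal reporter endpoint: cells (CHO-K1, hamster) are treated 24 h, luciferin/ATP reagent added, and luminescence compared with DMSO baseline.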

For experiment [10], the target named is rat Serotonin Transporter (SERT), Slc6a4 (gene 25553) (UniProt P31652). The experiment can be described thus: NVS_TR_rSERT: NovaScreen (NVS) Transporter Assay for rat Serotonin Transporter (SERT) (AID 2283375). The essentials:
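Filtration-based radiodetection quantified loss of specific radioligand binding in rat forebrain membranes after 1 hour of chemical exposure, relative to DMSO. Chemicals were first tested in duplicate at 25 uM.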

Sequence of Agonist Androgen Response Element (ARE), AR (gene 367) (P10275 whole entry, looked up): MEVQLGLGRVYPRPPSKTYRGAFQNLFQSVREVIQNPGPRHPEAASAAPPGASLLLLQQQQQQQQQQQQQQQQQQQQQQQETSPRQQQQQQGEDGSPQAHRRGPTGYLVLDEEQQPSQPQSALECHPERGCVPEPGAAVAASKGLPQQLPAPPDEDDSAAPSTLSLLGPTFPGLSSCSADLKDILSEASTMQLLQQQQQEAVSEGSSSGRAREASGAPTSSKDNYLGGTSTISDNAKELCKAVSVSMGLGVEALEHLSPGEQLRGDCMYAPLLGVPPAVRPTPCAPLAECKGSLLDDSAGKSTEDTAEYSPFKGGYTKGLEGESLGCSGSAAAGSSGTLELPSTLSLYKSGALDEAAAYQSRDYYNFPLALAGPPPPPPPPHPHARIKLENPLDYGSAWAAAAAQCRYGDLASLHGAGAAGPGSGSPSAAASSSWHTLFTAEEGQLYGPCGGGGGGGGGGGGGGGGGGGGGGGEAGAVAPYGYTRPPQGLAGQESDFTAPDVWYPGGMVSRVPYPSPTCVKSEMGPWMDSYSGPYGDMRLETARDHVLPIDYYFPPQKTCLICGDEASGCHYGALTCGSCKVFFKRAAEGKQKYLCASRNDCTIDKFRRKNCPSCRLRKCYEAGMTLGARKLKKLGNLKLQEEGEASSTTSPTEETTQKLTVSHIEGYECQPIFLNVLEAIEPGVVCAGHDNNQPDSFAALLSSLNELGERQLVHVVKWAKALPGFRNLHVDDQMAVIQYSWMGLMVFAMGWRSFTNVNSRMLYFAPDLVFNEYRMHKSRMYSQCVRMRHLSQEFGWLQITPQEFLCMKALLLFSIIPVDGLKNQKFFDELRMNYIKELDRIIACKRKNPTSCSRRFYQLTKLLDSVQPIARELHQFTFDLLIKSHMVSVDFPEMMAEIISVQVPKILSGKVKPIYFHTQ
Sequence of Norway rat Vesicular Monoamine Transporter (VMAT2), neurotransmitter transporter, Slc18a2 (gene 25549) (Q01827 whole entry, looked up): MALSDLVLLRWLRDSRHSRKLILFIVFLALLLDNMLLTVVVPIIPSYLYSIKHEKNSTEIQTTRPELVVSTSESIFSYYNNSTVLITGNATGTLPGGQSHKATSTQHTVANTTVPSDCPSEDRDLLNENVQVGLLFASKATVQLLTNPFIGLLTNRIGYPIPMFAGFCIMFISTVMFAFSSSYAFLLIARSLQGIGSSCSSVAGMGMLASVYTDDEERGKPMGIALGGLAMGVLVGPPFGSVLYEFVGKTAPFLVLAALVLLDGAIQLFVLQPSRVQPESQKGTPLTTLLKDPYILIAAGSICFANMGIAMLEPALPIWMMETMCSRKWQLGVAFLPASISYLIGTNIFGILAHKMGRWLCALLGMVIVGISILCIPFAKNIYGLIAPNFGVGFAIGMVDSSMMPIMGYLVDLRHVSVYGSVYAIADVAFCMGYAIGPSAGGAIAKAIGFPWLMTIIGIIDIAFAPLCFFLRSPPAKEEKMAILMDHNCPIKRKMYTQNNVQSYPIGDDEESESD
Sequence of Estrogen receptor (Homo sapiens) (P03372 whole entry, looked up): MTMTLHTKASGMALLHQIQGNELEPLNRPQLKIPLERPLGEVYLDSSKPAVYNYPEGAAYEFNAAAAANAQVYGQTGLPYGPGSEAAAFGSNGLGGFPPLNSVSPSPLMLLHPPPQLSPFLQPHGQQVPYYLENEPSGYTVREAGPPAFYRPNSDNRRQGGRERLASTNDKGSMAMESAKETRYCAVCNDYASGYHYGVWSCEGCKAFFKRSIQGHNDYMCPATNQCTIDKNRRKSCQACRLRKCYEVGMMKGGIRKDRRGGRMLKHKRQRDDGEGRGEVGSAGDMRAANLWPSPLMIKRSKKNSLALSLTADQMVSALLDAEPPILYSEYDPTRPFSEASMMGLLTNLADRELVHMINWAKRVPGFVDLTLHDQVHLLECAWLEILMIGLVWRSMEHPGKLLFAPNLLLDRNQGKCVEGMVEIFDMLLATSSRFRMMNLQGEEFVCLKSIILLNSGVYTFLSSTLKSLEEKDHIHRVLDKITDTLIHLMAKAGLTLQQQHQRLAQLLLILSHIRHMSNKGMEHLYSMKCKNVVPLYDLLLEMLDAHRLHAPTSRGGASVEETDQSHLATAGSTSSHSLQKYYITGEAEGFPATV
Sequence of rat Serotonin Transporter (SERT), Slc6a4 (gene 25553) (P31652 whole entry, looked up): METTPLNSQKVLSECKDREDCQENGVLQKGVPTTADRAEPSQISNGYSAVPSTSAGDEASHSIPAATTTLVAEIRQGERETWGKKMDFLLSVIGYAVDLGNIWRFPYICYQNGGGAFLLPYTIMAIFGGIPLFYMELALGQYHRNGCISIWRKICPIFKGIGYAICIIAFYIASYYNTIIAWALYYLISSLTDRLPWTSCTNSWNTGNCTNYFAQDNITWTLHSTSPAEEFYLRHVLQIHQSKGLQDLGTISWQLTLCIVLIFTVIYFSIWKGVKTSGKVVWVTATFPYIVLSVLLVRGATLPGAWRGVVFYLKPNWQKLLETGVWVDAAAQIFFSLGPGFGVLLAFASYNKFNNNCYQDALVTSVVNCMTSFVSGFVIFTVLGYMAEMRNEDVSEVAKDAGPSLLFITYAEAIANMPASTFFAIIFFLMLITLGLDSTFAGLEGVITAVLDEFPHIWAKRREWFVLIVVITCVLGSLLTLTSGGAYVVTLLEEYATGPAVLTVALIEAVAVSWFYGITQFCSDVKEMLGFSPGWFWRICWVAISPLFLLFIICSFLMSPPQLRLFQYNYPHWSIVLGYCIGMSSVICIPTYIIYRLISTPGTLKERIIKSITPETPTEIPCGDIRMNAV
Sequence of Estrogen receptor beta (Homo sapiens) (Q92731 whole entry, looked up, the tested form may be a part): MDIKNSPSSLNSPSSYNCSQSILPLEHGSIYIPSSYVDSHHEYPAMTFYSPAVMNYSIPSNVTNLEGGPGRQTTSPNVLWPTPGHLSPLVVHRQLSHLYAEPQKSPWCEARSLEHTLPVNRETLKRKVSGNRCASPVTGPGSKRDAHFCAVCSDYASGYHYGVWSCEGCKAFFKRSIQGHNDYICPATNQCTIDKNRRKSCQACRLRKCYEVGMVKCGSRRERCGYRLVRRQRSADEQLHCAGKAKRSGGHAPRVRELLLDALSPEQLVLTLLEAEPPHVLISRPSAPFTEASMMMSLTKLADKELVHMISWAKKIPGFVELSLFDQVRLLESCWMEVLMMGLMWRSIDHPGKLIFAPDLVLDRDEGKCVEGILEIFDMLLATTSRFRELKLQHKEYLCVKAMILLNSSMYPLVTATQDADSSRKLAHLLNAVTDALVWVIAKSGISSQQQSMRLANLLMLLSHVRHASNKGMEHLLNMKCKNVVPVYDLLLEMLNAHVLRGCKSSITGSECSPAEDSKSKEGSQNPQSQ

Turning to `CC(C)(C)OOC(=O)c1ccccc1`, the molecule was called inactive in experiment [1] and in experiment [2].
In general, AC50 refers to the concentration at which the activity in the assay is half-maximal. Turning to `CCCCCOC(=O)c1ccccc1C(=O)OCCCCC`, the call in [3] and in experiment [2] was inactive. The AC50 in [4] is 13 µM (active); in [5] it was 12.1 µM (active).
`CCCCCCCCOC(=O)c1ccc(C(=O)OCCCCCCCC)c(C(=O)OCCCCCCCC)c1`: the result in experiment [6], in [2], in [7] and in [8] was inactive.
Regarding `CN(C)[C@@H]1C(=O)C(C(N)=O)=C(O)[C@@]2(O)C(=O)C3=C(O)c4c(O)cccc4[C@@](C)(O)[C@H]3C[C@@H]12`, the call in experiment [1], in experiment [2], in experiment [7] and in [8] was inactive.
On to `Nc1ccc(N=Nc2ccccc2)cc1`, for which the concentration at half-maximal activity (AC50) in experiment [1] was 9.76 µM (active); in experiment [2], 35.6 µM (active); in experiment [8] it was 12.2 µM (active). Moreover, the outcome in experiment [3], in [4], in [5] and in experiment [7] was inactive.
`CNC(=O)Oc1cccc2c1OC(C)(C)C2`: the molecule was called inactive in experiment [9], in experiment [2], in [4] and in [5].
On to `O=C(Nc1ccccc1)c1ccccc1I`, for which, in [1], the concentration at half-maximal activity (AC50) was 11.2 µM (active). The call in experiment [2], in experiment [4] and in experiment [5] was inactive.
For the molecule `COC(=O)c1ccccc1N`, the molecule was classed as inactive in [10], in experiment [6] and in experiment [2].
With `CCCCCCCCn1sccc1=O`, the molecule was called inactive in [3], in experiment [2], in [4] and in experiment [5].
`C=CCc1ccc2c(c1)OCO2`: the molecule was classed as inactive in experiment [6] and in [2].
`COP(=S)(OC)SCN1C(=O)c2ccccc2C1=O`: the AC50 in experiment [1] was 2.04 µM (active). Further, the outcome in [2], in experiment [7] and in [8] was inactive.
In the case of `CCOC(=O)[C@]1(c2ccccc2)Oc2ccccc2[C@@H]1N`, the results for the AC50 in experiment [10] and in [1] were 1.23 µM (active) and 1.56 µM (active), respectively. The result in experiment [2], in [7] and in experiment [8] was inactive.
Take `O=[N+]([O-])C(Br)(CO)CO`: the molecule was called inactive in experiment [1], in experiment [2] and in experiment [4].
For the molecule `CCNS(=O)(=O)C(F)(F)C(F)(F)C(F)(F)C(F)(F)C(F)(F)C(F)(F)C(F)(F)C(F)(F)F`, the call in [9] and in [7] was inactive.
For `[Cl-].[Cl-].[Hg+2]`, the AC50 in experiment [10] is 25 µM (active); in experiment [1], 0.372 µM (active); in [4] it was 65.9 µM (active); in [5], 21.5 µM (active). Besides, the molecule was classed as inactive in experiment [2].
As for `CCC[CH2][Sn]([Cl])([CH2]CCC)[CH2]CCC`, the concentration at half-maximal activity (AC50) was 8.54 µM (active) in [10], 0.361 µM (active) in [1] and 82 µM (active) in experiment [8]. Also, the result in [3], in [4], in experiment [5] and in experiment [7] was inactive.
Regarding `c1ccc2c(c1)-c1cccc3cccc-2c13`, the AC50 in experiment [2] is 50 µM (active).
For `Nc1ccc(Cl)cc1N`, the AC50 is 38.9 µM (active) in [1], 35.3 µM (active) in [7] and 33.8 µM (active) in experiment [8]. For the same molecule, in experiment [9], the outcome was inactive.
For the molecule `Cc1ccc(N)c(N)c1`, the half-maximal activity concentration (AC50) in experiment [1] was 16.4 µM (active). Also, in experiment [2], the molecule was called inactive.
`O=C(N[C@H](c1ccccc1)[C@@H]1CN2CCC1CC2)c1c(Cl)ccc(C(F)(F)F)c1Cl`: the AC50 was 0.359 µM (active) in experiment [10] and 13.3 µM (active) in experiment [1]. In addition, the outcome in experiment [2] and in experiment [7] was inactive.
Regarding `COC(=O)Nc1nc2ccccc2[nH]1`, the call in experiment [9] and in experiment [2] was inactive.
For `ClC1=C(Cl)[C@]2(Cl)[C@H]3[C@H]([C@@H]4C=C[C@H]3C4)[C@@]1(Cl)C2(Cl)Cl`, the molecule was classed as inactive in experiment [3], in experiment [4] and in experiment [5].
As for `CC(C)(O)c1cnn2c(-c3ccc(F)c(-c4c(F)cccc4C#N)c3)cnc2n1`, the call in [9] was inactive. For the same molecule, the results for the half-maximal activity concentration (AC50) in [2], in [7] and in experiment [8] were 93.7 µM (active), 35.7 µM (active) and 64.9 µM (active), respectively.
As to `CC(C)(OOC(C)(C)c1ccccc1)c1ccccc1`, the call in experiment [6] and in [9] was inactive. Moreover, the values for the concentration at half-maximal activity (AC50) in [2], in [7] and in experiment [8] were 9.59 µM (active), 58.3 µM (active) and 65.1 µM (active), respectively.
With `O=C(Oc1ccc(Br)cc1)N1CCN2CCC1CC2`, the half-maximal activity concentration (AC50) was 1.01 µM (active) in [10] and 12.8 µM (active) in experiment [1]. Besides, the outcome in experiment [4] and in experiment [5] was inactive.
As to `C[N+](C)(C)CC1CO1` (configuration not stated), in experiment [9], the concentration at half-maximal activity (AC50) was 26.1 µM (active). Also, the molecule was called inactive in experiment [2], in [4] and in experiment [5].
As to `Cc1cc(N=Nc2ccccc2C)ccc1N`, the figures for the concentration at half-maximal activity (AC50) in experiment [1] and in experiment [2] were 12.4 µM (active) and 12.2 µM (active), respectively. Further, the outcome in experiment [7] was inactive.
For the molecule `Cc1cccc(N)c1N`, the AC50 in experiment [1] is 5.57 µM (active); in [7], 42.8 µM (active); in experiment [8], 49.3 µM (active). Further, in experiment [2], the outcome was inactive.
With `CO[C@@H]1[C@H](OC(=O)NC(=O)CCl)CC[C@]2(CO2)[C@H]1[C@@]1(C)O[C@@H]1CC=C(C)C`, the molecule was classed as inactive in [9], in experiment [2], in experiment [4] and in experiment [5].
`CCCCOC(=O)c1ccccc1C(=O)OCc1ccccc1`: in experiment [6], the molecule was called inactive. For the same molecule, the half-maximal activity concentration (AC50) in experiment [2] is 12.9 µM (active).
In the case of `C[C@]12C=CC3=C4CCC(=O)C=C4CC[C@H]3[C@@H]1CC[C@@H]2O`, the half-maximal activity concentration (AC50) in experiment [10] is 5.68 µM (active); in [6], 13.3 µM (active); in [3] it was 3.65 µM (active) and 4.59 µM (active) and 7.64 µM (active); in [9] it was 210 nM (active) and 213 nM (active) and 2.53 nM (active); in [7] it was 12.7 µM (active) and 14.2 µM (active) and 12.3 µM (active); in [8], 21.3 µM (active) and 21.2 µM (active) and 19.5 µM (active). In addition, the call in [3], in experiment [2], in [7] and in experiment [8] was inactive.
On to `CC(C)N(Cc1ccccc1)C(=O)C(C)(C)C`, for which the call in experiment [9], in experiment [7] and in [8] was inactive. In experiment [2], the AC50 is 41.5 µM (active).
As to `CC(C)(C)C(O)(CCc1ccc(Cl)cc1)Cn1cncn1` (configuration not stated), the AC50 in [1] was 14.3 µM (active).
Consider `O=C1CCCO1`, for which the result in [9], in experiment [2] and in experiment [8] was inactive.
In the case of `CCC(C)c1ccc(O)cc1` (configuration not stated), the molecule was classed as inactive in experiment [6], in experiment [7] and in [8]. The results for the AC50 in [1] and in experiment [2] were 9.53 µM (active) and 28.2 µM (active), respectively.
For the molecule `Nc1ccc([N+](=O)[O-])cc1`, the molecule was classed as inactive in experiment [1], in experiment [9] and in [2]. In experiment [8], the concentration at half-maximal activity (AC50) was 13.3 µM (active).
